Screens as filed in PubChem BioAssay.
In the library only some 1.2% were active in any assay of this set; here they are far more common.
GRK2 inh – human GRK2 inhibition via aptamer displacement | P25098 | bead flow cytometry, FAM-aptamer displacement from GRK2 | inhibition of aptamer binding, % at 10 µM | hit rate 0.59% among 330,000 | AID 488847;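 active means inhibition of aptamer binding above 40%, roughly 3 SD of noise, on plates passing a quality check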;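 further: median bead fluorescence of bound FAM aptamer so fluorescent compounds give negative values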
Target sequence (P25098 whole entry, looked up): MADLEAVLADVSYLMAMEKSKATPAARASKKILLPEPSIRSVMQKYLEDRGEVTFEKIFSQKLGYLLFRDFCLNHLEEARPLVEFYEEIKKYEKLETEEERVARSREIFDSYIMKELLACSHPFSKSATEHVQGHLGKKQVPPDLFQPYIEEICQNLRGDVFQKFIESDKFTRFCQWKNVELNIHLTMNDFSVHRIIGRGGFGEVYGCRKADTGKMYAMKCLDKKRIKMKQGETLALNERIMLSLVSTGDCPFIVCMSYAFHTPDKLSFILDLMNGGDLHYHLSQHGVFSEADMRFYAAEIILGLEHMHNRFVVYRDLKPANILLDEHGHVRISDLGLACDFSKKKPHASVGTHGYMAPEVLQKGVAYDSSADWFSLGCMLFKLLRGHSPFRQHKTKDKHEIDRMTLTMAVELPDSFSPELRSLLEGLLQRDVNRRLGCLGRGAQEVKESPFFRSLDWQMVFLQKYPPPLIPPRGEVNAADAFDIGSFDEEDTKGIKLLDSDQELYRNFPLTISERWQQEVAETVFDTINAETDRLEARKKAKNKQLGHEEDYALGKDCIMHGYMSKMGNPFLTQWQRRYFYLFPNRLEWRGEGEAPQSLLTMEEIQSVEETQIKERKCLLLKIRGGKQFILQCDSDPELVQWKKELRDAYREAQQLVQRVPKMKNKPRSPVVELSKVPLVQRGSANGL
MIN6 prolif – inducers of beta-cell replication in MIN6 cells. hit rate 0.29% among 330,000. MIN6 cells proliferation, ATPlite luminescence, 48 h; cells starved in 0.2% serum; 100% = growth in 10% serum. proliferation, % at 10 µM;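 active means compounds whose signal lies at least 3.5 SD above the mean of all wells on their plate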;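 further: 0% = DMSO-treated cells in low-serum medium and 100% = 10% serum control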
NTR1 agonist – NTR1 (human) agonism | NTR1-U2OS beta-arrestin-GFP spot imaging, agonist mode | activation, % at 20 µM | hit rate 0.17% among 330,000 | AID 493036;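 active means activation at or above 40% of the spot to cytoplasm intensity ratio, with at least 20 cells analyzed; inconclusive means wells under 20 cells, flagged as cytotoxic or low count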;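 further: 0% = DMSO without peptide and 100% = 100 nM NTR1 peptide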
Platelet DG rel – platelet dense granule release activity | AID 1663 | inhibition, %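 (compounds screened at 7.5 µM in platelet-rich plasma)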 | human platelet-rich plasma, SFLLRN dense granule ATP release, luminescence | hit rate 0.22% among 300,000;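 active means mean replicate score, as percent of positive control, at or above 50; inconclusive means mean below 50 but at least one replicate at or above 50; inactive means mean and every replicate below 50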
* marks the source's active call; other numbers are inactive results.

Results for CC(C)(C)N(CC#CCC(O)(c1ccccc1)c1ccccc1)CCO ?
GRK2 inh: 0.0; MIN6 prolif: -0.7; NTR1 agonist: 0.7; Platelet DG rel: -4.5

What do the screens show for `CCS(=O)(=O)c1ccc2oc(Nc3ccccc3Cl)nc2c1`?
GRK2 inh: 0.0; MIN6 prolif: -1.8; NTR1 agonist: -1.8; Platelet DG rel: 57.3*

Results for COc1ccc(Br)cc1CN(C)CC(O)COc1ccc(Br)cc1 (configuration not stated) ?
GRK2 inh: 0.0; MIN6 prolif: 0.0; NTR1 agonist: 4.6; Platelet DG rel: 0.5

How did O=C(O)C1Nc2ccc(OC(F)(F)F)cc2C2C=CCC12 (configuration not stated) do in these assays?
GRK2 inh: 29.0; MIN6 prolif: -6.2; NTR1 agonist: -0.6; Platelet DG rel: -12.6

How did O=C(/C=C/Nc1ccccc1)c1ccccc1 do in these assays?
GRK2 inh: 3.0; MIN6 prolif: -4.0; NTR1 agonist: -0.2; Platelet DG rel: 36.7

Results for O=C(COC(=O)Cn1cc(C(F)(F)F)ccc1=O)Nc1ccc(Br)cc1F ?
MIN6 prolif: -2.7; NTR1 agonist: 1.7

Results for COc1cc2c3nnc(-c4ccc(F)cc4)c-3cn(Cc3ccc(F)cc3)c2cc1OC ?
GRK2 inh: 0.0; MIN6 prolif: -6.5; NTR1 agonist: 84.1*; Platelet DG rel: 2.9

How did O=c1[nH]c2cc3c(cc2cc1CN(CCc1ccccc1)Cc1nnnn1C1CCCC1)OCCO3 do in these assays?
Platelet DG rel: 49.8*

How did CC[n+]1c(/C=C(\C)OC)sc2ccccc21 do in these assays?
MIN6 prolif: -0.9; NTR1 agonist: 0.7

How did CC(=O)N(CCc1ccccc1C)Cc1cc2cc(C)ccc2[nH]c1=O do in these assays?
GRK2 inh: 2.0; MIN6 prolif: -0.9; NTR1 agonist: 0.6; Platelet DG rel: -2.6

What do the screens show for `CSc1nc2c(c(-c3ccc(O)cc3)c1C#N)CCC2`?
GRK2 inh: 3.0; MIN6 prolif: -3.4; NTR1 agonist: 19.8; Platelet DG rel: 63.4*

What do the screens show for `COc1ccc(CNC(=O)C2CCC(=O)N(CCCN3CCCC3=O)C2)c(OC)c1` (configuration not stated)?
GRK2 inh: 1.0; MIN6 prolif: 6.5; NTR1 agonist: -1.2; Platelet DG rel: 3.6

Results for NC(=O)N1CCN(C(=O)c2ccco2)CC1 ?
GRK2 inh: 0.0; MIN6 prolif: -1.4; NTR1 agonist: -1.0; Platelet DG rel: 50.8*

How did COc1cccc(-c2nn(-c3ccccc3)cc2C(=O)O)c1 do in these assays?
GRK2 inh: 1.0; MIN6 prolif: -3.2; NTR1 agonist: -0.7; Platelet DG rel: 62.4*

Results for CN(CC(=O)Nc1cccc(F)c1)C(=O)CN1C(=O)C2CCCCC2C1=O (configuration not stated) ?
GRK2 inh: 0.0; MIN6 prolif: -3.3; NTR1 agonist: -1.8

How did N#Cc1ccccc1NS(=O)(=O)c1cc2c3c(c1)CCC(=O)N3CCC2 do in these assays?
GRK2 inh: 0.0; MIN6 prolif: -3.0; NTR1 agonist: 0.4; Platelet DG rel: 3.2

What do the screens show for `COc1ccc(/C=N/Nc2nccnc2Cl)cc1`?
GRK2 inh: 0.0; MIN6 prolif: -2.4; NTR1 agonist: 0.4; Platelet DG rel: 81.6*

What do the screens show for `CNc1ccc([N+](=O)[O-])cc1-c1nc2ccccc2[nH]c1=O`?
GRK2 inh: 0.0; MIN6 prolif: -1.5; NTR1 agonist: 2.2; Platelet DG rel: -2.2

What do the screens show for `CCOC(=O)Cn1c(=NC(=O)CSC(C)=O)sc2ccccc21`?
GRK2 inh: 2.0; MIN6 prolif: -5.3; NTR1 agonist: -0.5; Platelet DG rel: 87.1*

Results for CN1CCN(C(=O)CCCN2C(=O)/C(=C/c3ccc(Cl)cc3)SC2=S)CC1 ?
GRK2 inh: 0.0; MIN6 prolif: -2.3; NTR1 agonist: 2.7

Results for COc1cccc(/C=N/NC(=O)CNC(=O)C(c2ccccc2)c2ccccc2)c1O ?
GRK2 inh: 2.0; MIN6 prolif: -2.8; NTR1 agonist: 0.7; Platelet DG rel: 13.8

Results for COc1ccc(-c2cc3nc(C)n(N)c(=O)c3s2)cc1 ?
GRK2 inh: 1.0; MIN6 prolif: -6.3; NTR1 agonist: 0.4; Platelet DG rel: 87.0*

How did COc1ccc(/C=N/Nc2ccccn2)cc1O do in these assays?
GRK2 inh: 4.0; MIN6 prolif: -3.5; NTR1 agonist: -0.4; Platelet DG rel: 80.1*

Results for Cc1ccc(S(=O)(=O)N2CCC(C(=O)Nc3ncccc3O)CC2)cc1 ?
GRK2 inh: 3.0; MIN6 prolif: 1.6; NTR1 agonist: -1.3

How did Cc1nc(-c2ccccc2)cc(=O)[nH]1 do in these assays?
GRK2 inh: 0.0; MIN6 prolif: 0.4; NTR1 agonist: 1.6; Platelet DG rel: -0.3

How did COc1ccccc1C(=O)NC(CCSC)C(=O)NNC(=O)c1ccncc1 (configuration not stated) do in these assays?
GRK2 inh: 2.0; MIN6 prolif: -1.6; NTR1 agonist: -0.4; Platelet DG rel: 2.0

Results for CCOc1ccc(C(=O)O/N=C(\N)c2ccccn2)cc1 ?
GRK2 inh: 0.0; MIN6 prolif: -4.0; NTR1 agonist: 0.4; Platelet DG rel: 80.7*

Results for NC(CCCCc1ccccc1)c1cccc2ccccc12 (configuration not stated) ?
GRK2 inh: 0.0; MIN6 prolif: -4.2; NTR1 agonist: 35.1; Platelet DG rel: 49.9*

How did CC(C)CC(=O)Nc1cccc(NC(=O)c2ccccc2Cl)c1 do in these assays?
GRK2 inh: 3.0; MIN6 prolif: -2.8; NTR1 agonist: 0.8; Platelet DG rel: 92.0*

How did ON1C(c2ccc(Cl)cc2Cl)N(O)[C@H]2CCCC[C@H]21 (some centres not stated) do in these assays?
GRK2 inh: 2.0; MIN6 prolif: -1.1; NTR1 agonist: 0.4; Platelet DG rel: -2.0

How did Oc1ccc(N=Nc2ccc3c(c2)OCO3)c2ccccc12 do in these assays?
GRK2 inh: 78.0*; MIN6 prolif: -6.0; NTR1 agonist: 4.7; Platelet DG rel: 14.0

Results for CCC(Oc1ccccc1OC)C(=O)Nc1ccc2c(c1)OCCO2 (configuration not stated) ?
GRK2 inh: 0.0; MIN6 prolif: 1.0; NTR1 agonist: 0.4; Platelet DG rel: -0.4

What do the screens show for `COc1cccc(N/C=C/C(=O)c2ccc(C)cc2)c1`?
GRK2 inh: 0.0; MIN6 prolif: -2.9; NTR1 agonist: 2.1; Platelet DG rel: 24.4

How did COCCn1c(SCc2ccc(F)cc2)nc2ccccc2c1=O do in these assays?
GRK2 inh: 0.0; MIN6 prolif: 0.5; NTR1 agonist: 3.4; Platelet DG rel: 6.9

What do the screens show for `COc1cccc(C(=O)NCCS(=O)(=O)NCCCc2ccccc2)c1`?
GRK2 inh: 1.0; MIN6 prolif: -0.1; NTR1 agonist: -0.5; Platelet DG rel: 2.9
